The record followed here is PubChem BioAssay AID485297 (National Center for Advancing Translational Sciences (NCATS), 2010).

In all, about 320,000 compounds went through this assay and about 9,100 (2.8%) were called active. Roughly 3% stayed inconclusive and do not appear here. The call rests on the fitted dose curve; in most records, active means well fitted activation curve with a large enough effect; inconclusive means small, poorly fitted or top-dose-only effect; inactive means no such curve, though single readings can be large or run the other way. The sample as a whole holds a higher share of actives than the screen did.
Potency means the concentration at half of the fitted maximal effect.

A short description of the test: qHTS Assay for Rab9 Promoter Activators. Further: nearly all actives have a fitted effect of over 60% in size. On activation, negative = inhibition: % of control where 0% means no effect. The settings on record: Huh7 Rab9 promoter-luciferase reporter, luminescence, 24 h; series mostly up to 9.22 µM; activation, negative = inhibition: at the top concentration. The essentials:
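Quantitative HTS format; Huh7 Rab9-luciferase reporter cells (1500/well) receive compound 2 h post-plating, incubate 24 h at 37 °C, then get luciferase reagent for 10 min before luminescence reading.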
A general note: qHTS replaces the single test concentration by a dilution series.
With `Cn1c(CN2CCOCC2)nc2cc(NC(=O)c3ccc(Cl)cc3)ccc21`, the “activation, negative = inhibition” value was -19.2% (inactive).
On to `Cc1sc(NC(=O)c2ccc3ncsc3c2)c(C(N)=O)c1C`, for which the Potency was 1580 nM (active).
Regarding `O=C(Nc1ccccc1)c1ccccc1NC(=O)C(F)(F)F`, the “activation, negative = inhibition” value is 28.5% (inactive).
As for `CC(=O)O[C@H]1c2ccccc2-c2ccccc2[C@@H]1OC(C)=O`, the “activation, negative = inhibition” value is -1.15% (inactive).
As to `COC(=O)c1ccc(COC(=O)CNC(=O)c2cccc(OC)c2)o1`, the “activation, negative = inhibition” value was -1.88% (inactive).
As for `O=C(OCC(=O)N1CCCC1)c1ccc(Cl)nc1`, the “activation, negative = inhibition” value is -0.804% (inactive).
Still for that read-out and setting: in the case of `COC(=O)CSc1nnc(-c2cccnc2)o1` it was -5.2% (inactive).
For the molecule `CCC(=O)Nc1ccc2nn(-c3ccc(F)cc3)nc2c1`, the Potency is 631 nM (active).
On to `O=C(Cc1nc2ccccc2[nH]c1=O)c1ccc(Cl)cc1`, for which the Potency was 2000 nM (active).
In the case of `O=C(COC(=O)Cn1[nH]c(=O)c2ccccc2c1=O)Nc1ncc(Cl)cc1Cl`, the “activation, negative = inhibition” value is -0.89% (inactive).
Same read-out and setting: in the case of `Cc1sc2ncnc(SCC(=O)Nc3ccc(CN4CCCC4)cc3)c2c1C` it was -3.72% (inactive); in that of `COc1ccccc1N1CCN(CC(=O)Nc2ccnn2C2CCCC2)CC1`, -1.51% (inactive); in that of `COC(=O)c1ccc(NC(=O)CSc2nncn2-c2cccnc2)cc1`, 0.416% (inactive).
For the molecule `C(=N\n1cnnc1)/c1cccnc1`, the “activation, negative = inhibition” value is -2.02% (inactive).
Regarding `CCOC(=O)CSc1nccc(N(C)C)c1C#N`, the “activation, negative = inhibition” value is -1.4% (inactive).
As to `CCc1ccccc1S(=O)(=O)Cc1ccc(C(=O)NCCc2ccccc2)o1`, the “activation, negative = inhibition” value is 4.39% (inactive).
With `C=CCN1CCN(C(=O)CCCc2ccccc2)CC1`, the Potency is 100 nM (active).
Consider `O=C(Nc1cccc(F)c1)NC1CCCCCCC1`, for which the Potency was 3550 nM (active).
On to `c1ccc(-c2noc(-c3cccs3)n2)nc1`, for which the Potency was 355 nM (active).
`Cc1ccc(NC(=O)c2c(NC(=O)CCC(=O)O)sc3c2CCCCC3)cc1`: the “activation, negative = inhibition” value was -6.43% (inactive).
`COc1ccccc1-c1cc(C(=O)NCCCn2ccnc2)no1`: the “activation, negative = inhibition” value is 2.26% (inactive).
With `CCc1ccc(NC(=O)N2CCc3ccccc3C2)cc1`, the Potency is 2240 nM (active).
As for `CC1CCN(C(NC(=O)c2ccco2)C(=O)c2ccccc2)CC1` (centres undefined), the “activation, negative = inhibition” value is 1.11% (inactive).
On the same count and under the same terms, the value for `COc1cc2c(cc1OC)C(=O)NCC(C)(C)O2` was 0.04% (inactive).
For the molecule `O=C(CN(c1cc(C(F)(F)F)ccc1Cl)S(=O)(=O)c1ccccc1)NCc1cccnc1`, the “activation, negative = inhibition” value is 0.849% (inactive).
As to `COc1ccccc1NC(=O)COC(=O)COc1ccccc1F`, the “activation, negative = inhibition” value is -7.1% (inactive).
As for `COCCn1c(C)cc(C(=O)COC(=O)CNC(=O)c2ccco2)c1C`, the “activation, negative = inhibition” value is -4.5% (inactive).
As for `O=C(Nc1ccccc1N1CCCCC1)c1ccc2nccnc2c1`, the “activation, negative = inhibition” value is -0.193% (inactive).
On the same count and under the same terms, in the case of `CC(=O)Nc1cccc(-c2nc3ccccc3s2)c1C` it was 11% (inactive).
With `CCC(C)N1C(=O)S/C(=C/c2ccc(Sc3nc4ccccc4[nH]3)o2)C1=O` (centres undefined), the “activation, negative = inhibition” value was 1.73% (inactive).
Still for that read-out and setting: in the case of `O=C(OC1CCCCC1=O)c1cccc(S(=O)(=O)NCc2ccccc2)c1` (centres undefined) it was 8.23% (inactive); in that of `COc1ccc(C)cc1NC(=O)CN1c2cccc3cccc(c23)S1(=O)=O`, 1.82% (inactive).
Consider `CNS(=O)(=O)c1ccc(NC(=O)Nc2ccc3c(c2)OCO3)cc1`, for which the Potency was 3550 nM (active).
For `Cc1noc(C)c1C(=O)NCC1COc2ccccc2O1` (centres undefined), the “activation, negative = inhibition” value was 14.7% (inactive).
As to `Nc1cc(N)nc(SCC(=O)Nc2cccc(S(=O)(=O)N3CCCCC3)c2)n1`, the “activation, negative = inhibition” value is -1.91% (inactive).
For `Cc1ccccc1OCCC(=O)OCC(=O)NCCc1ccc(S(N)(=O)=O)cc1`, the “activation, negative = inhibition” value is -5.42% (inactive).
As to `C=CCNC(=O)c1ccc(C)c(Br)c1`, the “activation, negative = inhibition” value is -1.69% (inactive).
Take `CCCCc1ccc(NC(=O)CN2C(=O)NC(Cc3ccccc3)C2=O)cc1` (centres undefined): the “activation, negative = inhibition” value was 5.27% (inactive).
`COc1ccc(NS(=O)(=O)c2cc(NC(=O)CC(=O)c3ccc([N+](=O)[O-])cc3)ccc2C)cc1`: the “activation, negative = inhibition” value was -2.92% (inactive).
In the case of `O=C(COC(=O)c1cccc(Cl)c1)NC1CCCCCCC1`, the “activation, negative = inhibition” value was 0.046% (inactive).
Still for that read-out and setting: in the case of `O=C(Nc1cccnc1)c1cccc(S(=O)(=O)N2CCCC2)c1` it was -2.29% (inactive).
Still for that read-out and setting: the value for `CCCCCN1CC(O)=C(c2nc(-c3ccc(Cl)cc3)cs2)C1=N` was -1.52% (inactive).
With `Cn1c(SCC(=O)Nc2nccs2)nnc1-c1cccnc1`, the “activation, negative = inhibition” value was -2.59% (inactive).
For the molecule `Cc1c(C(=O)Nc2ccccc2)sc2nc3n(c(=O)c12)CCCCC3`, the Potency was 2510 nM (active).
As to `Cc1sc2ncn(CC(=O)NCCCC(=O)NCc3ccc(F)cc3)c(=O)c2c1C`, the “activation, negative = inhibition” value was 1.73% (inactive).
For the molecule `Cc1c(O)c(C)c2c(c1O)C(=O)C[C@@H](c1ccccc1)O2`, the “activation, negative = inhibition” value was -3.21% (inactive).
As for `Cc1ccc(S(=O)(=O)CC(=O)Nc2nnc(C)s2)cc1`, the “activation, negative = inhibition” value was -2.65% (inactive).
On the same count and under the same terms, in the case of `Cc1ccsc1C(=O)OCC(=O)Nc1cccc(F)c1` it was 19.3% (inactive); in that of `COc1ccc(C)cc1NC(=O)CCCN1C(=O)NC(C)(C)C1=O`, 2.01% (inactive); in that of `COc1cc(/C=N/N2CCN(c3ccccc3)CC2)ccc1OC(C)=O`, -1.62% (inactive).
`CN(C)CCCN(C(=O)c1ccc(S(=O)(=O)N2CCCCCC2)cc1)c1nc2cc3c(cc2s1)OCCO3`: the “activation, negative = inhibition” value is 0.137% (inactive).
For the molecule `Cc1ccc(NC(=O)C(C)Sc2nnc(C3CC3)n2C2CC2)cc1S(=O)(=O)N1CCOCC1` (centres undefined), the “activation, negative = inhibition” value was -1.7% (inactive).
For `CCNC(=O)c1cccc(NC(=O)C2CC(=O)N(CCc3ccccc3)C2)c1` (centres undefined), the “activation, negative = inhibition” value was -5.09% (inactive).
On to `Cc1cc(C)cc(NC(=O)C(OC(=O)c2ccc(O)cc2)c2ccccc2)c1` (centres undefined), for which the “activation, negative = inhibition” value is 1.6% (inactive).
Still for that read-out and setting: the value for `C=CCN(CC=C)C(=O)CN1C(=O)c2ccccc2C1=O` was 2.95% (inactive); that for `CCC(C)N(C)C1CCN(C(=S)Nc2ccc(OC)cc2)CC1` (centres undefined) was 0.502% (inactive).
On to `N#CC1(NC(=O)COC(=O)CCN=C2NS(=O)(=O)c3ccccc32)CCCCC1`, for which the “activation, negative = inhibition” value is 3.55% (inactive).
For the molecule `O=C(Nc1ccc(C2CC2(Cl)Cl)cc1)c1cccc([N+](=O)[O-])c1` (centres undefined), the Potency is 3980 nM (active).
As to `Cc1cc(CN(C)C(=O)c2cc(COc3ccc(C)c(C)c3)on2)n[nH]1`, the Potency was 2000 nM (active).
For the molecule `CCCC(=O)N1CCN(c2nnc(-c3ccc(C)cc3)c3ccccc23)CC1`, the “activation, negative = inhibition” value was -1.39% (inactive).
Consider `O=[N+]([O-])c1cc(Br)c(O)c(/C=N/Nc2nc3ccccc3s2)c1`, for which the “activation, negative = inhibition” value is -8.89% (inactive).
The same measure, in the same setting: the value for `Cc1cc(C)cc(NC(=O)N2CCCCCCC2)c1` was -4.2% (inactive).
For `COc1ccc(/C=N/Nc2nc3ccccc3c(=O)[nH]2)cc1`, the Potency is 1580 nM (active).
Turning to `Cc1ccc(/C=C/C(=O)OCC(=O)Nc2cccnc2Cl)cc1`, the “activation, negative = inhibition” value is -2.71% (inactive).
Take `COC(=O)c1ccc(C(=O)NC2CC(C)(C)Cc3c2cnn3-c2ccc(F)cc2)nc1` (centres undefined): the “activation, negative = inhibition” value is 0.0943% (inactive).
On to `O=C(NNC(=S)Nc1ccc(Br)cc1Cl)c1ccco1`, for which the Potency is 2820 nM (active).
As for `CCc1sc(C(=O)N2CCN(CC(=O)Nc3cccc(F)c3)CC2)cc1C`, the “activation, negative = inhibition” value was -2.46% (inactive).
As to `Nc1ccc(-c2nnc(-c3ccc(-c4ccccc4)cc3)o2)cc1`, the Potency is 2510 nM (active).
`CC1CCCC(NC(=O)c2cc(S(=O)(=O)N3CCCCC3)ccc2Cl)C1C` (centres undefined): the “activation, negative = inhibition” value was -10.7% (inactive).
